Measurements from article PMC7862700, “An all-to-all approach to the identification of sequence-specific readers for epigenetic DNA modifications on cytosine”.

Tests used:
Test in all cases: DAPPL (digital affinity profiling via proximity ligation, sequencing); 10 mM Tris-HCl pH 7.5, 50 mM NaCl, 1 mM DTT, 4% glycerol, room temperature, 30 min; GST-TFs on glutathione beads, 16-mer random dsDNA library, 0.1% formaldehyde crosslink after washing; high values mean tight binding
Conditions in all cases: protein: recombinant; tags: N-terminal GST; dsDNA, one strand shown
ERF = biological target: T1, ERF (Homo sapiens, UniProt P50548 1-548)
T1 sequence: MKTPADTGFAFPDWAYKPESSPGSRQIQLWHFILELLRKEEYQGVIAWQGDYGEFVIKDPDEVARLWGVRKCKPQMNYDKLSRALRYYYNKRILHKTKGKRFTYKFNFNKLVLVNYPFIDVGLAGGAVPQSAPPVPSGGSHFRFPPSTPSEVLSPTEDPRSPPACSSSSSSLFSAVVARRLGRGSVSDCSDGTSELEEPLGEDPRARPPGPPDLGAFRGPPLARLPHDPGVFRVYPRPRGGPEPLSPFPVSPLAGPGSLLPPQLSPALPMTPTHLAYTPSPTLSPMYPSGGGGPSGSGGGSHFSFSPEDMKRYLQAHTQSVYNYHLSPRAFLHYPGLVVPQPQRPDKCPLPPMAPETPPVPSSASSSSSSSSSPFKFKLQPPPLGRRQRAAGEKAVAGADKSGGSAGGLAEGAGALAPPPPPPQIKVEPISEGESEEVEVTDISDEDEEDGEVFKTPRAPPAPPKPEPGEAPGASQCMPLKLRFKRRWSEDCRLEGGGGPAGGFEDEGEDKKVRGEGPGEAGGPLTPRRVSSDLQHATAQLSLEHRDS
Summary of the method: (§1)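 Binding signal is each hexamer's read frequency for a factor divided by its frequency in the tag-only sample. The factors were GST-fused human transcription factors from yeast, captured on glutathione beads, DNA-barcoded and pooled with that sample. Pools were incubated with 200 nmole of a random double-stranded 16-mer DNA library in Tris/NaCl/DTT/glycerol buffer at room temperature for 30 min, then washed, crosslinked with 0.1% formaldehyde, proximity-ligated with BsaI/T4 ligase (1 h, 37 °C), PCR-amplified and sequenced on an Illumina NextSeq500.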

ETV3L = biological target: T2, ETV3L (Homo sapiens, UniProt Q6ZN32 1-361)
T2 sequence: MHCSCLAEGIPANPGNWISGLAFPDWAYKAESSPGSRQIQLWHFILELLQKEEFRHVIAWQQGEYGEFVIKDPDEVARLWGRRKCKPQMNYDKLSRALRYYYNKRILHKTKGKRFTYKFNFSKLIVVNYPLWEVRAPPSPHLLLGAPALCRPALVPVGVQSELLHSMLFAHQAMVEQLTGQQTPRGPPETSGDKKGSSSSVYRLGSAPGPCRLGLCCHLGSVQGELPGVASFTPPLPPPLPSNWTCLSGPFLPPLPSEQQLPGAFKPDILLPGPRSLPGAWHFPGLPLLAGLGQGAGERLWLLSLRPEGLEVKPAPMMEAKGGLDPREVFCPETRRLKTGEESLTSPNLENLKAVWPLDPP
Summary of the method: as §1

ETS2 = biological target: T3, ETS2 (Homo sapiens, UniProt P15036 1-469)
T3 sequence: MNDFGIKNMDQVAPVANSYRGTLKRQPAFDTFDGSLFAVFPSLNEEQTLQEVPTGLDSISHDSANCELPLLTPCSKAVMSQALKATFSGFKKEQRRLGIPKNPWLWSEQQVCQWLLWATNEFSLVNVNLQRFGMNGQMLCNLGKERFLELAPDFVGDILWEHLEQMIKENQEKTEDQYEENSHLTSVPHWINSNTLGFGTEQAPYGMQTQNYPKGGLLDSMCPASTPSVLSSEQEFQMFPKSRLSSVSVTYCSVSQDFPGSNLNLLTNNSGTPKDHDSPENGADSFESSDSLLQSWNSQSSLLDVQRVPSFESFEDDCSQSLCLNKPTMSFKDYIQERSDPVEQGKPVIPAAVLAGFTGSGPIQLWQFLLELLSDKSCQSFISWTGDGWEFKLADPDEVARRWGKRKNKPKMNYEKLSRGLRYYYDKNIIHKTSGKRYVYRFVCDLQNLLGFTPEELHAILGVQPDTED
Summary of the method: as §1

SPDEF = biological target: T4, SPDEF (Homo sapiens, UniProt O95238 1-335)
T4 sequence: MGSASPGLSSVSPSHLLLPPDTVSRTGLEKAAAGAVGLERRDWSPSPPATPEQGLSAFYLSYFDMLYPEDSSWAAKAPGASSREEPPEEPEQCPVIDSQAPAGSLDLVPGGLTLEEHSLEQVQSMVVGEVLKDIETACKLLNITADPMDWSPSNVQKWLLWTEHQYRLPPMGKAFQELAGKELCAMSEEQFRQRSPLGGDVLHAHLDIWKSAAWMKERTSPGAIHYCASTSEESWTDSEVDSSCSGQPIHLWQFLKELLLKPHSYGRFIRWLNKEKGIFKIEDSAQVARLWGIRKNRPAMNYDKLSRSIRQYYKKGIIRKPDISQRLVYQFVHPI
Summary of the method: as §1

ETV7 = biological target: T5, ETV7 (Homo sapiens, UniProt Q9Y603 1-341)
T5 sequence: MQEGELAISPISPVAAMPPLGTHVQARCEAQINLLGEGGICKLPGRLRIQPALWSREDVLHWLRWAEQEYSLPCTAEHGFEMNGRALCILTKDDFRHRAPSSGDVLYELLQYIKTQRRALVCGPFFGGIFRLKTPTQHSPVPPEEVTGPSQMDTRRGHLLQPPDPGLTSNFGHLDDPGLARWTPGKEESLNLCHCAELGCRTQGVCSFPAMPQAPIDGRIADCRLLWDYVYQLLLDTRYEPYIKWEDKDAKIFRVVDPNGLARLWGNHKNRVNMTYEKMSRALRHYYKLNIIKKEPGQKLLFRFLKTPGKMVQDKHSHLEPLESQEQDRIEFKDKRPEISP
Summary of the method: as §1

ELF5 = biological target: T6, ELF5 (Homo sapiens, UniProt Q9UKW6-2 1-255)
T6 sequence: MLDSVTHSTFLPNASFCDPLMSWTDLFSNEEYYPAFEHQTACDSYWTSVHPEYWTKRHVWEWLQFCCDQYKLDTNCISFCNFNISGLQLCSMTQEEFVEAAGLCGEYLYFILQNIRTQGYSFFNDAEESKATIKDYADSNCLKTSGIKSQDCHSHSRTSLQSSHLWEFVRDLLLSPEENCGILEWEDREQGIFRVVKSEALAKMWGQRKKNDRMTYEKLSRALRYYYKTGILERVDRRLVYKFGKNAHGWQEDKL
Summary of the method: as §1

ETV3 = biological target: T7, ETV3 (Homo sapiens, UniProt P41162-2 1-143)
T7 sequence: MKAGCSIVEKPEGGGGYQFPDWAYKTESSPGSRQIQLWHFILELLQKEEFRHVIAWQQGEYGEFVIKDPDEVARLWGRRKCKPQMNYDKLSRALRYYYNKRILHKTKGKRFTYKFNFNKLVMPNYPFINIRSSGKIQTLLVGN
Summary of the method: as §1

ETV6 = ETV6 (Homo sapiens, UniProt P41212 1-452)
ETV6, sequence (P41212 whole entry): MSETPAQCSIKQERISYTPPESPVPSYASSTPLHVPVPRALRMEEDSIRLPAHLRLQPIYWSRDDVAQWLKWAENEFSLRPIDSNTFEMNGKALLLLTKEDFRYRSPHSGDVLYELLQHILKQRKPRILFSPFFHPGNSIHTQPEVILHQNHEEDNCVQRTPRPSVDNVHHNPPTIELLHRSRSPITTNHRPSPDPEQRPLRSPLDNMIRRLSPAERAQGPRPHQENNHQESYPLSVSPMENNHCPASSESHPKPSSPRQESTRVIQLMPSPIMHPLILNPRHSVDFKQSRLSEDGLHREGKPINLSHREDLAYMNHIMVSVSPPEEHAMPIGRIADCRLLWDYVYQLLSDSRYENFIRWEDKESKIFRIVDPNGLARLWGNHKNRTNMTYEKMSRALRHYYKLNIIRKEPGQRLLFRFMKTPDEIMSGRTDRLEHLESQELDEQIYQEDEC
Summary of the method: as §1

Row | Sequence | binding signal (ERF) | binding signal (ETV3L) | binding signal (ETS2) | binding signal (SPDEF) | binding signal (ETV7) | binding signal (ELF5) | binding signal (ETV3) | binding signal (ETV6)
1 | ACCAAC | 1.24 fold enrichment (6-mer frequency, TF over GST control) | 1.13 fold enrichment (6-mer frequency, TF over GST control) | 1.15 fold enrichment (6-mer frequency, TF over GST control) | 1.22 fold enrichment (6-mer frequency, TF over GST control) | 1.13 fold enrichment (6-mer frequency, TF over GST control) | 1.13 fold enrichment (6-mer frequency, TF over GST control) | 1.24 fold enrichment (6-mer frequency, TF over GST control) | 1.2 fold enrichment (6-mer frequency, TF over GST control)
2 | AGCCTC | 1.22 fold enrichment (6-mer frequency, TF over GST control) | 1.32 fold enrichment (6-mer frequency, TF over GST control) | 1.3 fold enrichment (6-mer frequency, TF over GST control) | 1.14 fold enrichment (6-mer frequency, TF over GST control) | 1.31 fold enrichment (6-mer frequency, TF over GST control) | 1.16 fold enrichment (6-mer frequency, TF over GST control) | 1.15 fold enrichment (6-mer frequency, TF over GST control) | 1.18 fold enrichment (6-mer frequency, TF over GST control)
3 | TTACTG | 1.2 fold enrichment (6-mer frequency, TF over GST control) | 1.04 fold enrichment (6-mer frequency, TF over GST control) | 1.09 fold enrichment (6-mer frequency, TF over GST control) | 1.07 fold enrichment (6-mer frequency, TF over GST control) | 1.14 fold enrichment (6-mer frequency, TF over GST control) | 1.02 fold enrichment (6-mer frequency, TF over GST control) | 1.21 fold enrichment (6-mer frequency, TF over GST control) | 1.17 fold enrichment (6-mer frequency, TF over GST control)
4 | TACCGG | 1.4 fold enrichment (6-mer frequency, TF over GST control) | 1.47 fold enrichment (6-mer frequency, TF over GST control) | 1.6 fold enrichment (6-mer frequency, TF over GST control) | 1.77 fold enrichment (6-mer frequency, TF over GST control) | 1.36 fold enrichment (6-mer frequency, TF over GST control) | 1.71 fold enrichment (6-mer frequency, TF over GST control) | 1.76 fold enrichment (6-mer frequency, TF over GST control) | 1.68 fold enrichment (6-mer frequency, TF over GST control)
5 | TCTAAC | 1.22 fold enrichment (6-mer frequency, TF over GST control) | 1.19 fold enrichment (6-mer frequency, TF over GST control) | 1.19 fold enrichment (6-mer frequency, TF over GST control) | 1.14 fold enrichment (6-mer frequency, TF over GST control) | 1.29 fold enrichment (6-mer frequency, TF over GST control) | 1.15 fold enrichment (6-mer frequency, TF over GST control) | 1.18 fold enrichment (6-mer frequency, TF over GST control) | 1.22 fold enrichment (6-mer frequency, TF over GST control)
6 | CCTACC | 1.37 fold enrichment (6-mer frequency, TF over GST control) | 1.37 fold enrichment (6-mer frequency, TF over GST control) | 1.36 fold enrichment (6-mer frequency, TF over GST control) | 1.35 fold enrichment (6-mer frequency, TF over GST control) | 1.21 fold enrichment (6-mer frequency, TF over GST control) | 1.44 fold enrichment (6-mer frequency, TF over GST control) | 1.35 fold enrichment (6-mer frequency, TF over GST control) | 1.32 fold enrichment (6-mer frequency, TF over GST control)
7 | TTTCTT | 1.22 fold enrichment (6-mer frequency, TF over GST control) | 1.34 fold enrichment (6-mer frequency, TF over GST control) | 1.32 fold enrichment (6-mer frequency, TF over GST control) | 1.19 fold enrichment (6-mer frequency, TF over GST control) | 1.37 fold enrichment (6-mer frequency, TF over GST control) | 1.31 fold enrichment (6-mer frequency, TF over GST control) | 1.34 fold enrichment (6-mer frequency, TF over GST control) | 1.23 fold enrichment (6-mer frequency, TF over GST control)
8 | CTATTA | 1.08 fold enrichment (6-mer frequency, TF over GST control) | 1.11 fold enrichment (6-mer frequency, TF over GST control) | 1.14 fold enrichment (6-mer frequency, TF over GST control) | 1.07 fold enrichment (6-mer frequency, TF over GST control) | 1.07 fold enrichment (6-mer frequency, TF over GST control) | 1.1 fold enrichment (6-mer frequency, TF over GST control) | 1.05 fold enrichment (6-mer frequency, TF over GST control) | 1.14 fold enrichment (6-mer frequency, TF over GST control)
9 | TAGGCT | 1.37 fold enrichment (6-mer frequency, TF over GST control) | 1.16 fold enrichment (6-mer frequency, TF over GST control) | 1.29 fold enrichment (6-mer frequency, TF over GST control) | 1.24 fold enrichment (6-mer frequency, TF over GST control) | 1.35 fold enrichment (6-mer frequency, TF over GST control) | 1.09 fold enrichment (6-mer frequency, TF over GST control) | 1.14 fold enrichment (6-mer frequency, TF over GST control) | 1.24 fold enrichment (6-mer frequency, TF over GST control)
10 | GATATT | 1.05 fold enrichment (6-mer frequency, TF over GST control) | 1.12 fold enrichment (6-mer frequency, TF over GST control) | 1.13 fold enrichment (6-mer frequency, TF over GST control) | 1.26 fold enrichment (6-mer frequency, TF over GST control) | 1.14 fold enrichment (6-mer frequency, TF over GST control) | 1.25 fold enrichment (6-mer frequency, TF over GST control) | 1.14 fold enrichment (6-mer frequency, TF over GST control) | 1.17 fold enrichment (6-mer frequency, TF over GST control)
11 | CCCCGG | 1.34 fold enrichment (6-mer frequency, TF over GST control) | 1.24 fold enrichment (6-mer frequency, TF over GST control) | 1.17 fold enrichment (6-mer frequency, TF over GST control) | 1.28 fold enrichment (6-mer frequency, TF over GST control) | 1.18 fold enrichment (6-mer frequency, TF over GST control) | 1.3 fold enrichment (6-mer frequency, TF over GST control) | 1.43 fold enrichment (6-mer frequency, TF over GST control) | 1.21 fold enrichment (6-mer frequency, TF over GST control)
12 | CTATTG | 1.37 fold enrichment (6-mer frequency, TF over GST control) | 1.27 fold enrichment (6-mer frequency, TF over GST control) | 1.35 fold enrichment (6-mer frequency, TF over GST control) | 1.18 fold enrichment (6-mer frequency, TF over GST control) | 1.25 fold enrichment (6-mer frequency, TF over GST control) | 1.23 fold enrichment (6-mer frequency, TF over GST control) | 1.42 fold enrichment (6-mer frequency, TF over GST control) | 1.35 fold enrichment (6-mer frequency, TF over GST control)
